Assay outcomes deposited in PubChem by National Center for Advancing Translational Sciences (NCATS).
In the library only some 18% were active in any assay of this set; here they are far more common.
CtBP-E1A blk = blocks the CtBP interaction with E1A; AlphaScreen GST-E1A/His-CtBP binding, 1536-well; hits give low values; activity change, % (test concentration not listed); 340,000 compounds, 0.49% hits; AID 651724; in the data active = activity change below about -65%; inconclusive = mostly about -30% to -63%
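Steps: dispense buffer (Tris pH 8.0, NaCl 300 mM, TCEP 1 mM, BSA, Tween 20); add 5X protein mix (GST-E1A, His-CtBP, 125 nM each); pin 23 nL compound; 2 h at 37 °C, dark; add 5X beads (50 ug/mL); 1 h; read.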
TDP1 inh = inhibitors of human tyrosyl-DNA phosphodiesterase TDP1; recombinant TDP1, AlphaScreen DNA substrate cleavage; Potency, µM (highest dose often 130 µM), most hits filed as inhibitors; 350,000 compounds, 0.28% hits; AID 485290; Q9NUW8; note: nearly all actives have a fitted effect of over 40% in size
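E. coli-derived human Tdp1, 1 nM final. Cpd preinc 15 min RT; substrate 15 nM final, 5 min RT; AS bead mix 10 ug/ml final, 10 min RT. Signal loss = tyrosine-FITC cleavage. No-enzyme wells = max signal.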
IL-1B inflam inh = inhibitors of inflammasome signaling (IL-1 beta secretion); THP-1 LPS/ATP IL-1B secretion, AlphaLISA, 16 h; hits give low values; activity change, % at 57.5 µM; 360,000 compounds, 4.7% hits; AID 743279; in the data active = activity change below about -50%; inconclusive = mostly about -30% to -49%
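Secreted IL-1B measured by AlphaLISA bead assay after 16 h compound exposure of THP-1 cells; compounds (final up to 57.5 uM) added 1 h before LPS (250 ng/mL) and ATP (1.25 mM) stimulation; lower signal means less secretion.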
DT40 TDP1 CPT = DT40-hTDP1 cell growth loss with CPT. chicken DT40 Tdp1-/-;hTDP1 cells + 20 nM CPT, ATP luminescence, 48 h. Potency, µM (highest dose often 46.2 µM), most hits filed as inhibitors. 420,000 compounds, 12% hits. AID 686979; note: nearly all actives have a fitted effect of over 55% in size
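Cell growth measured by CellTiter-Glo luminescence after a minimum 48 h, 37 C compound exposure with 20 nM CPT in Tdp1-knockout DT40 cells stably expressing hTDP1, seeded 400/well; qHTS titration format.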
Six1-Eya2 inh = blocks human Six1 binding to Eya2 | Q15475+O00167 | AlphaScreen GST-Six1/His-Eya2 binding, biochemical; hits give low values | activity change, % (no concentration beside the values) | 360,000 compounds, 0.56% hits; in the data active = activity change below about -65%; inconclusive = mostly about -30% to -63%
Target sequence (O00167 whole entry, looked up): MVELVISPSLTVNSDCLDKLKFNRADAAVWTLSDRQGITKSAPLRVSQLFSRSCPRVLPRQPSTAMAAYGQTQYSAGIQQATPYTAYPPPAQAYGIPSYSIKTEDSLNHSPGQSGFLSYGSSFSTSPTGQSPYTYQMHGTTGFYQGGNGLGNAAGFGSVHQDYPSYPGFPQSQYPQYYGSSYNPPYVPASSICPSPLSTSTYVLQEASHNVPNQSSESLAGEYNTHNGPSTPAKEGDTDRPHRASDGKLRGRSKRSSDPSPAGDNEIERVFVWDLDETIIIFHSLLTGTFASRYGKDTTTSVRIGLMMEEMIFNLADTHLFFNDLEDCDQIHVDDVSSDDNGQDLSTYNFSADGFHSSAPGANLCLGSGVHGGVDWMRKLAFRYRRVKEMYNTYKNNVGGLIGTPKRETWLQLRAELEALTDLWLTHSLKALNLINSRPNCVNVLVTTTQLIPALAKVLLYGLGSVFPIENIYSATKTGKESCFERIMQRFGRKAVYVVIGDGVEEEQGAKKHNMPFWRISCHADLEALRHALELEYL
Target sequence (Q15475 whole entry, looked up): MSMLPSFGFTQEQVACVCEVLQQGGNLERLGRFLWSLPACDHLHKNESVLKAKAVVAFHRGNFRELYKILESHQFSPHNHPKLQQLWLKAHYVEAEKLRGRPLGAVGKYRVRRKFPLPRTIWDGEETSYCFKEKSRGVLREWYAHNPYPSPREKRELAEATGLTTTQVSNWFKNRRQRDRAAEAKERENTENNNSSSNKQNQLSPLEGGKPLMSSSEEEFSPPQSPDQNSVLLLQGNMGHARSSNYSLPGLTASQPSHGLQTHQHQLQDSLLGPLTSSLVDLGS
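AlphaScreen luminescence read after one hour at 37 °C in darkness. Pin-transferred compounds met GST-Six1 and His-Eya2 protein (5X stock 250 nM/500 nM) plus glutathione donor and Ni-chelate acceptor beads (5X, 50 ug/mL).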
DT40 TDP1 no CPT = qHTS for Inhibitors of human tyrosyl-DNA phosphodiesterase 1 (TDP1): qHTS in cells in absence of CPT; DT40 Tdp1-/- hTDP1 cells, no CPT, ATP luminescence, 48 h; Potency, µM (highest dose often 46.2 µM), actives largely listed as inhibitors; 420,000 compounds, 15% hits; AID 686978, 2013; note: nearly all actives have a fitted effect of over 55% in size
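No-CPT arm: Tdp1-/-;hTDP1 DT40 cells (400/well) plus compounds, incubated ≥48 hr at 37 °C. Readout CellTiter-Glo luminescence.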
A number is an active result; – = inactive; ? = inconclusive; · = not tested or not shown; ! = not active in a repeat; [ ] = another dose, or the depositor's remark. Unless noted, calls come from the whole dose curve; as a rule, active = well fitted curve in the direction sought with a large enough effect; inconclusive = small, poorly fitted or top-dose-only effect, or another doubt; inactive = no such curve, though single readings can be large; an effect the other way counts as inactive or inconclusive.

SMILES | CtBP-E1A blk | TDP1 inh | IL-1B inflam inh | DT40 TDP1 CPT | Six1-Eya2 inh | DT40 TDP1 no CPT
CS(=O)(=O)N1CCN(C(=O)c2cc(-c3ccccc3)nc3ccccc23)CC1 | – | – | – | ? | – | –
CCc1ccc(CNC(=O)CCc2nnc(CCc3ccc(OC)cc3)o2)nc1 | · | – | – | – | – | –
COc1ccc(CNS(=O)(=O)c2ccc3c(c2)N(C(C)=O)CC(C)S3)cc1 (stereo not drawn) | – | – | – | ? | – | 9.2µM
O=C(N/N=C/c1ccccn1)C1CC1 | – | – | – | – | – | –
COc1ccccc1N(CC1CO1)S(=O)(=O)c1ccc(C)cc1 (stereo not drawn) | – | – | – | ? | – | 21µM
CCOc1ccc(Cc2nccc3cc(OCC)c(OCC)cc23)cc1OCC | · | – | · | 5.8µM | · | 5.8µM
CCNC(=O)Oc1ccc(-c2csnn2)cc1 | – | – | – | ? | – | ?
COc1cc(OC)nc(NC(=O)NS(=O)(=O)c2ccc(F)cc2)n1 | – | – | – | – | – | –
CCCCNC(=O)C(CC)(ONc1ccccc1C(F)(F)F)c1ccccc1OC (stereo not drawn) | – | – | ? | ? | – | 16µM
COCCn1nnnc1C(c1ccccn1)N1CCN(c2cc(C)ccc2C)CC1 (stereo not drawn) | – | – | – | – | – | ?
CCOC(=O)N(C)c1c(CC)nc2c(OCCOc3ccccc3)cccn12 | – | · | – | ? | – | 16µM
Nc1ccc(Nc2ccccc2)c(S(=O)(=O)O)c1 | – | 56µM | – | – | – | –
O=C(CCNC(=O)c1ccco1)Nc1ccc(Cl)c(C(F)(F)F)c1 | – | – | – | – | – | –
COC(=O)C1=CN(Cc2ccc(C)cc2)C=C(C(=O)OC)C1c1cc(OC)c(OC)c(OC)c1 | – | · | – | 16µM | – | ?
CCOC(=O)C1(C)CCCCCN1C(=O)c1ccc(N(C)C)cc1 (stereo not drawn) | – | · | – | ? | – | 21µM
COc1cccc(NC(=O)Nc2ccncc2)c1 | – | – | – | – | – | –
NC(=O)c1ccc(NC(=O)COC(=O)c2cc3c(s2)CCC3)cc1 | – | 7.1µM | – | ? | – | –
COc1ccc2c(c1)C(C)=CC(C)(C)N2S(=O)(=O)c1ccc(C)cc1 | – | – | – | 5.8µM | – | 5.17µM
Cc1ccc2nc(C3CCCN(C(=S)Nc4ccccc4C)C3)[nH]c2c1 (stereo not drawn) | – | – | – | ? | – | 21µM
O=C(NCCN1C(=O)S/C(=C\c2ccc(F)cc2)C1=O)c1cccc(S(=O)(=O)N2CCOCC2)c1 | – | – | – | 23µM | – | 16µM
CC(C)n1cc(C(=O)c2ccccc2O)cc(C#N)c1=O | – | – | – | – | – | –
COc1ccccc1CNc1ncnc2ccc(-c3ccccc3CN(C)C)cc12 | · | – | · | ? | · | ?
COC(=O)C1(C(=O)OC)C[C@H](c2ccc(OC)cc2)N(Cc2ccccc2OC)[C@@H]1c1ccc(OC)cc1 | – | · | ? | ? | – | 20.6µM
S=C(NCCNC(=S)Nc1ccccc1Cl)Nc1ccccc1Cl | – | · | ? | – | – | ?
O=C(Oc1cccc(NC(=O)c2ccccc2Cl)c1)c1ccc([N+](=O)[O-])cc1 | – | – | – | – | – | –
SMILES | CtBP-E1A blk | TDP1 inh | IL-1B inflam inh | DT40 TDP1 CPT | Six1-Eya2 inh | DT40 TDP1 no CPT
CC(C)(C)c1ccc(Cn2c(=O)cnc3ccccc32)cc1 | – | · | – | 16.4µM | – | 16.4µM
NC(=O)c1c(NC(=O)C(=O)NCCCN2CCOCC2)sc2c1CCCC2 | – | – | – | – | – | –
CCOc1ccc(S(=O)(=O)N2CCN(c3ccc(C)cc3C)CC2)cc1 | – | – | – | ? | – | ?
O=C(CN1C(=O)NC2(CCCC2)C1=O)OCCOc1cccc(Br)c1 | – | – | -60 | ? | – | ?
CC1CCN(c2ccc(-c3cccc(NC(=O)c4ccco4)c3)nn2)CC1 | – | · | -78 | ? | – | ?
CN1CCN(c2nc3c(c(=O)[nH]c(=O)n3C)n2Cc2ccc([N+](=O)[O-])cc2)CC1 | · | · | – | – | – | –
CS(=O)(=O)Cc1nc2ccccc2oc1=O | – | · | – | 6.5µM | – | 6.5µM
COc1ccc(C=CC(=O)c2ccc(OC)c(OC)c2)cc1O | – | · | -64.9 | 14.6µM | – | 18.4µM
Cc1ccc(NC(=O)CSc2nc(N)cc(N)n2)cc1S(=O)(=O)N1CCOCC1 | – | – | – | – | – | –
COC(=O)Cc1c(C)c2ccc(OCC(=O)N3CCC(C)CC3)c(C)c2oc1=O | – | – | – | 13µM | – | 15µM
COCCN1C(=O)N[C@@H](c2cccs2)C(C(=O)OC)=C1C | – | – | – | – | – | –
COc1ccc(CCn2c3c(c(=O)[nH]c2=O)C(NC(=O)c2ccc(Cl)cc2)(C(F)(F)F)C(=O)N3)cc1OC (stereo not drawn) | · | – | · | – | · | –
COc1ccc(OC)c(C(c2nnnn2Cc2ccccc2)N2CCN(C)CC2)c1 (stereo not drawn) | – | – | – | – | – | –
O=C(O)CCC(=O)Nc1ccc(-c2nnc(-c3ccco3)o2)cc1 | – | – | – | – | – | –
O=C(c1[nH]c(C(F)(F)F)nc1-c1ccccc1)N1CCN(c2ncccn2)CC1 | – | · | – | 29µM | – | ?
CCN(Cc1ccccc1)C(=O)c1ccc(C(=O)N(CC)Cc2ccccc2)cc1 | – | · | ? | ? | – | ?
O=C(CCN1CCOCC1)N1CCCC(Nc2ccc(F)cc2)C1 (stereo not drawn) | – | – | – | – | – | –
CCOC(=O)c1cnc2cc(-c3ccc(OCC)cc3)nn2c1-c1ccccc1 | · | – | · | 15µM | · | 8.2µM
Cc1cccc(C(C)n2nnc3ccccc32)c1O (stereo not drawn) | – | – | – | 23µM | – | ?
O=C(CSc1ccccc1)NCc1ccc2c(c1)CCN2C(=O)c1ccc(Cl)cc1 | · | – | · | – | · | ?
Cc1ccc(S(=O)(=O)c2nc(Nc3nccs3)sc2Cl)cc1 | – | – | – | ? | – | –
O=[N+]([O-])c1ccc(F)c(CN2CCN(c3ncc(Cc4ccccc4)cn3)CC2)c1 | – | · | – | ? | – | 21µM
COc1ccc(Cl)cc1NC(=O)CCc1nc(-c2ccccc2F)no1 | – | – | – | 23.1µM! | – | 16.4µM
Cc1ccccc1OCCN(C#N)c1nc(N(C)C)nc(N(C)C)n1 | – | – | – | ? | – | 16µM
CCOc1ccc(C(O)(c2ccccc2)C(CN2CCCC2)c2ccccc2)cc1 (stereo not drawn) | – | · | -61 | ? | – | 7.3µM
